# Source: PubChem (National Center for Advancing Translational Sciences (NCATS))
# TRPV1 agonist – activates the human vanilloid receptor TRPV1; Q8NER1; TRPV1-expressing cells, Fluo-8 calcium influx, agonist mode; activation, % at 8.33 µM; 320,000 tested, 0.19% active; AID 540275; in the data active = activation above about 80%; inconclusive = between about 30% and that limit; note: 0% is about no effect
#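 TRPV1-expressing cells were cultured overnight at 35.5C and loaded with Fluo-8 calcium dye for 40 to 90 min at room temperature. After a 10 s baseline, compound was added and calcium influx was read kinetically for 3 min (ex 480/em 520 nm).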
# uPA surface inh – blocks generation of uPA at the cell surface | 330,000 tested, 0.31% active | Potency, µM (titrated, usually from 38.3 µM), for inactives: top-dose activity change, negative = inhibition, usual class: inhibitors | cell surface uPA generation assay, qHTS; active = well fitted inhibition curve with a large enough effect; inconclusive = small, poorly fitted or top-dose-only effect; inactive = no such curve, though single readings can be large or run the other way; tested in mouse RAW 264.7 cells; note: potency is the fitted concentration of half-maximal effect; % is set by controls: 0 for no effect and ±100 for the full control effect; nearly all actives have a fitted effect of over 55% in size
# TRPV1 PAM – human TRPV1 potentiation | 320,000 tested, 0.02% active | Q8NER1 | TRPV1-expressing cells, Fluo-8 calcium influx, capsaicin EC20 potentiation | potentiation, % at 8.33 µM; in the data active = potentiation above about 80%; inconclusive = between about 30% and that limit; note: 0% is about no effect
#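 Fluo-8 calcium influx in TRPV1-expressing cells, kinetic read (ex 480/em 520 nm). Compound added and read 3 min for agonist activity, followed by capsaicin at EC20 final and 2 min further read for enhancement.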
# RORgamma inh – blocks mouse ROR gamma transcriptional activity. P51450. Drosophila S2 Gal4-RORgamma UAS-luciferase reporter, 20 h. Potency, µM (series often up to 53.6 µM), without a hit: top-dose activity change, negative = inhibition, hits mostly inhibitors. 310,000 tested, 5.4% active. AID 2551; note: potency is the fitted concentration of half-maximal effect; % is set by controls: 0 for no effect and ±100 for the full control effect; nearly all actives have a fitted effect of over 60% in size
# Target sequence (P51450 whole entry, looked up, the tested form may be a part): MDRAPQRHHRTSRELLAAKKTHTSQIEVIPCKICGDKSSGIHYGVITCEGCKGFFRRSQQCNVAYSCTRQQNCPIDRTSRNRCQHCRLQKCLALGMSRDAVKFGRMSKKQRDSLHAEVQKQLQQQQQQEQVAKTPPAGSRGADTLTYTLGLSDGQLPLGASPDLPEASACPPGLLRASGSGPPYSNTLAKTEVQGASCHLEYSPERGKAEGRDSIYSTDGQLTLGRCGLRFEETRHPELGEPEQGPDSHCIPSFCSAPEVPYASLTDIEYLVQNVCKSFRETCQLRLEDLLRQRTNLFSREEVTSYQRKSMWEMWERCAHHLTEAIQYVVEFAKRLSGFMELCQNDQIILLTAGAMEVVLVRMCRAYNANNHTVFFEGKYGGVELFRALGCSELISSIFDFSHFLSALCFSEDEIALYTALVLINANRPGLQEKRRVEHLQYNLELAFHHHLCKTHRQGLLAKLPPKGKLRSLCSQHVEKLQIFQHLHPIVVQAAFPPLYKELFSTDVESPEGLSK
#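 Drosophila Schneider cells stably carrying a metallothionein-driven Gal4 DBD–ROR gamma fusion and a UAS-Photinus luciferase reporter were exposed to compound for 1 hr, then induced with copper sulfate (700 uM final) for 20 hr at ambient temperature before luminescence reading.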
# VP16 counter – counter-screen for ROR gamma inhibitors: Gal4-VP16 reporter; AID 2546; Drosophila S2 Gal4-VP16 UAS-luciferase, luminescence, 20 h; Potency, µM (doses to about 53.6 µM), without a hit: at the highest dose activity, negative = inhibition, actives largely listed as inhibitors; 310,000 tested, 3.5% active;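 note: Gal4-VP16 expression switched on by copper sulfate through the metallothionein promoter; potency is the fitted concentration of half-maximal effect; % is set by controls: 0 for no effect and ±100 for the full control effect; nearly all actives have a fitted effect of over 50% in size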
# Starred values were filed as active, the others as inactive; u = inconclusive; x = no result shown; [ ] = another dose, or the depositor's remark. Only some compounds are listed: those with a hit (about 5.8% of all), similar ones and a draw of the others. Unless noted, calls come from the whole dose curve; as a rule, active = well fitted curve in the direction sought with a large enough effect; inconclusive = small, poorly fitted or top-dose-only effect, or another doubt; inactive = no such curve, though single readings can be large; an effect the other way counts as inactive or inconclusive.
SMILES,TRPV1 agonist,uPA surface inh,TRPV1 PAM,RORgamma inh,VP16 counter
Cc1ccc(NC(=S)N2CCN(c3ccccn3)CC2)cc1C,-4.5,1.9%,u,u,12.6µM*
O=C(N/N=C/c1cccc(OC(=O)N2CCOCC2)c1)c1cccs1,0.7,-6.5%,3.2,u,12.6µM*
COC(=O)C1=C(C)N(Cc2ccccc2)C(=NCC2CC2)N[C@H]1c1ccc(Br)cc1,3.8,x,10.4,u,u
O=C(CSc1nnc(SCc2ccccc2)s1)NNC(=S)Nc1ccccc1,-3.4,3.7%,5.8,14.1µM*,12.6µM*
CC1CN(C(=O)CN(C)S(=O)(=O)c2ccc3ccccc3c2)CC(C)O1 (stereo not drawn),0.0,0.9%,25.0,35.9%,-5.3%
O=C(/C=C/c1ccco1)Nc1cccc(NC(=O)/C=C/c2ccco2)n1,0.4,-1.3%,4.2,18.2%,u
CN(C)C(=O)NC1CCCCCCC1,x,x,x,-3.9%,-7.8%
O=C(CCSc1nc2ccccc2o1)Nc1ccccc1,17.8,-8.0%,-5.6,0.8%,-3.0%
O=C(NCc1cn(-c2ccccc2)nc1-c1ccccc1)c1ccc([N+](=O)[O-])cc1,u,u,2.4,u,7.08µM*
Nn1c(Cc2ccccc2)nc2cc(Cl)ccc2c1=O,0.8,13.1%,95.0*,-24.6%,0.3%
Cc1nc2ccccn2c1C(=O)N/N=C/c1ccccc1,-4.0,1.1%,0.8,0.9%,-4.5%
C/C(=N\Nc1nc(C)cc(-c2ccccc2)n1)c1ccc(C)o1,13.3,3.5%,2.3,5.01µM*,10µM*
O=C(O)c1ccccc1Cc1ccccc1,x,x,x,-18.5%,-5.2%
CCCNC(=S)Nc1ccccc1,-1.8,1.9%,13.2,10µM*,u
CCC1CCCCN1S(=O)(=O)c1ccc(C(=O)Nc2nnc(C3CC3)o2)cc1 (stereo not drawn),-2.8,-10.8%,-0.3,0.316µM*,0.316µM*
O=C1CSC(=S)N1N=Cc1c(O)ccc2ccccc12,x,1.4%,x,x,x
CC(C)(C)S(=O)(=O)N1C[C@H]2CC/C=C\C/C(c3ccccc3)=C\2[C@@H]1CCO,x,-9.9%,x,x,x
CC12CCC(C(=O)N(CSC(=S)N/N=C\c3ccccc3)C1=O)C2(C)C (stereo not drawn),-1.0,-1.5%,u,1.12µM*,1.58µM*
CCCN(Cc1ccccc1)C(=S)Nc1ccc(OCC)cc1,3.8,-5.0%,11.2,10µM*,-22.2%
CCC/C(C)=N/NC(=O)c1ccccc1O,u,-4.1%,-1.0,u,u
Cc1ccc(C(=O)NC(=S)NNC(=O)c2ccccc2[N+](=O)[O-])cc1,4.8,-3.0%,-2.2,3.16µM*,3.16µM*
CN1CCN(C(=S)NC(=O)c2cccc([N+](=O)[O-])c2)CC1,-1.5,8.1%,0.4,1µM*,1.26µM*
CCOc1ccc(NC(=S)NNC(=O)CC(C)O)cc1 (stereo not drawn),2.8,-0.6%,1.0,-15.5%,1.5%
CC(C)(C)c1ccc(C(=O)NC(=S)N2CCCCCC2)cc1,u,-25.0%,-9.3,0.282µM*,0.501µM*
CC1CCN(C(=O)CSCC(=O)O)CC1,-2.1,10.1%,7.3,-7.1%,3.7%
SMILES,TRPV1 agonist,uPA surface inh,TRPV1 PAM,RORgamma inh,VP16 counter
S=C1Nc2ccccc2Sc2ccc(Cl)cc21,16.7,-0.5%,-3.5,1.78µM*,2.82µM*
CC(C)(C)C1CCC(=NOC(=O)c2ccc(F)cc2)CC1 (stereo not drawn),u,6.6%,18.5,8.6%,-5.9%
CCOC(=O)C(C)Sc1nc2c(c(-c3cccs3)c1C#N)CCC2 (stereo not drawn),8.8,3.4%,5.7,u,25.1µM*
c1ccc(CCc2nc3ccccc3[nH]2)cc1,u,u,-15.3,1.8%,-5.0%
O=C(CCc1ccccc1)NNC(=O)CCc1ccccc1,-0.3,5.1%,8.8,-6.5%,-11.6%
COc1ccc(OC)c(C2OCCC=CC2C)c1 (stereo not drawn),x,x,x,-16.3%[10 µM],-1.0%[10 µM]
C/C(CC1(O)C(=O)N(C)c2ccccc21)=N\O (stereo not drawn),-0.3,4.2%,-4.6,-22.1%,-7.0%
CC1CCCN(CC(O)COc2ccc(S(=O)(=O)N3CCCC3)cc2[N+](=O)[O-])C1 (stereo not drawn),0.5,u,u,x,x
CN(C)c1ccc(/C=N/NC(N)=S)cc1[N+](=O)[O-],-0.2,-4.9%,-2.9,17.8µM*,u
CC(=O)c1cc(NC(=O)c2cccc(C(F)(F)F)c2)c(=O)oc1/C=C/N(C)C,x,1.6%,x,12.7%,2.8%
CC(C)NC(=S)NC(=O)c1ccc(Cl)cc1Cl,6.8,-2.5%,9.5,8.91µM*,10µM*
CCC1CC=CC2C1C(=O)N(Cc1ccccc1)C2c1ccc2ccccc2c1 (stereo not drawn),x,x,x,11.6%,u
CC(C)N(CCCNC(=O)c1ccc(CS(=O)(=O)c2c(Cl)cccc2Cl)o1)Cc1ccccc1,-0.1,-12.5%,1.1,-3.6%,-1.7%
CCOC(=O)C1CCCN(S(=O)(=O)c2ccc(S(=O)(=O)N(CC)CC)cc2)C1 (stereo not drawn),13.5,u,2.2,6.31µM*,4.47µM*
Cc1ccc(S(=O)(=O)CC#CCOC(=O)c2ccc([N+](=O)[O-])cc2)cc1,-0.2,x,29.7,10µM*,u
COc1ccc(NC(C)=O)cc1NC(C)c1nc2sc(C)c(C)c2c(=O)[nH]1 (stereo not drawn),1.8,4.2%,2.8,10µM*,-2.7%
COc1ccccc1NC(=O)NNC(=O)CCN1CCOCC1,-2.7,-1.0%,-8.0,3.9%,-2.6%
COc1c(/C=N/NC(N)=S)c(C)nn1-c1ccccc1,-2.4,0.7%,-4.1,7.08µM*,u
CCC(C)(C)n1c(=O)[nH]c2c(c1=O)CCC2,8.2,-0.4%,3.7,13.0%,-8.0%
CCN(CC(=O)Nc1cccc(S(=O)(=O)N2CCOCC2)c1)Cc1ccccc1,16.8,-1.1%,-1.5,x,x
Cc1c(C(=O)NC(Cc2ccccc2)c2nc3ccccc3[nH]2)cccc1[N+](=O)[O-] (stereo not drawn),28.5,24.4%,-7.3,-4.0%,3.1%
Cc1[nH]n(C(N)=S)c(=O)c1N=Nc1cc(-c2ccc(Br)cc2)[nH]n1,-0.9,-5.8%,4.3,1.58µM*,-9.2%
CC(C)(C)c1ccc(NC(=S)NCCc2ccccn2)cc1,-5.2,-4.5%,-3.1,0.501µM*,u
CSc1ccccc1NC(=O)CN(C)CC(=O)NCC(=O)Nc1ccc(F)cc1,-3.0,0.6%,3.7,x,x
C=CCn1c(P(=O)(O)c2ccccc2)nc2ccccc21,-6.3,-0.5%,-11.8,-22.6%,1.9%
CCCN(CC(=O)Nc1ccccc1OC)C(=O)C1=COCCO1,-3.2,-16.2%,-9.0,x,x
